Compound activity: PubChem, several laboratories
Shown are actives, neighbours in structure and some others; about 1.5% of the full set was active somewhere.
IDE cell inh = inhibitors of human insulin-degrading enzyme in cells; P14735; HEK cells, FAbetaB cleavage, fluorescence polarization; inhibition, % at 5.59 µM; hit rate 0.41% among 320,000; AID 434962;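 active means percent inhibition above the average of all tested compounds plus 3 SD, set per screening campaign, cut at about 16% in these data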;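 further: IDE supplied by intact live HEK cells; FP after avidin binding of uncleaved biotin substrate so inhibition keeps polarization high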
Target sequence (P14735 whole entry, looked up): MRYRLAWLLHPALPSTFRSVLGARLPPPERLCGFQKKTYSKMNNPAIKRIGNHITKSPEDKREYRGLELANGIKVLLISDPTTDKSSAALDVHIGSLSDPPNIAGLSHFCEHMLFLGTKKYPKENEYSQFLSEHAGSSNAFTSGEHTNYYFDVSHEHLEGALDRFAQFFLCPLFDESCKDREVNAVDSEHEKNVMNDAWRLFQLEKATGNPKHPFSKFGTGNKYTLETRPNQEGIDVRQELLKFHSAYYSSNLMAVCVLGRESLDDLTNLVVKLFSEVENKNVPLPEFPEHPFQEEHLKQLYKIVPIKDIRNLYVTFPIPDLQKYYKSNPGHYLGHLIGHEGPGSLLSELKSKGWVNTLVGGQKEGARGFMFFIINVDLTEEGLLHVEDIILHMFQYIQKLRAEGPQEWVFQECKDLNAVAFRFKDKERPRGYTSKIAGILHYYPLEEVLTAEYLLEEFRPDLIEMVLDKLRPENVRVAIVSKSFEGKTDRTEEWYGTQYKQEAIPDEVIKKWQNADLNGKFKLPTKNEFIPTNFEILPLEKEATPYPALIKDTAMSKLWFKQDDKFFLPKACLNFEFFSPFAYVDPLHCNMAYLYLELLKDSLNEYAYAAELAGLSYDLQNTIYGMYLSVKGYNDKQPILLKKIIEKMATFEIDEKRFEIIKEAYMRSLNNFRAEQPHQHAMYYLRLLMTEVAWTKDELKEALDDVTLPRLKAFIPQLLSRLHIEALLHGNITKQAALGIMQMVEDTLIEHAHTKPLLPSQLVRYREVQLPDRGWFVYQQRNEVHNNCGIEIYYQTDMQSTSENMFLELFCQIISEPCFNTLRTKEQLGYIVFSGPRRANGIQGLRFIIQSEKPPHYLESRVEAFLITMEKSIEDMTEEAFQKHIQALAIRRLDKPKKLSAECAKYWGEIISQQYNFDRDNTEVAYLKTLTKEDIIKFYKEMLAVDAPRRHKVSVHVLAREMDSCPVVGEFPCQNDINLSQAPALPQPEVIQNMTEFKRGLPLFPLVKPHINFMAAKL
IDE cell activ = activators of human insulin-degrading enzyme in cells. P14735. HEK cells, FAbeta-B cleavage, fluorescence polarization; 0% vehicle, 100% cell-free pure enzyme wells. activation, % at 5.96 µM. hit rate 0.073% among 340,000. AID 493087;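 active means activation above the mean of all tested compounds plus 3 SD, set per screening campaign, cut at about 17% in these data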
RTF Ca sens act = increases calcium sensitivity of human cardiac regulated thin filaments; IANBD-labeled TnC RTF fluorescence at EC20 calcium; 0% EC20 calcium, 100% full calcium; hit rate 0.24% among 340,000; P19429+P45379; activation, % at 7.2 µM;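 active means activation above the mean over all tested compounds plus 3 SD, cut at about 30% in these data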;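 further: rise in fluorescence read as greater calcium sensitivity of cardiac thin filaments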
RTF Ca sens inh = cardiac RTF calcium desensitization; AID 493244; IANBD-labeled cardiac RTF, Ca2+ fluorescence; P19429+P45379; hit rate 0.12% among 340,000; inhibition, % at 7.15 µM;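 active means inhibition above the mean inhibition of all tested compounds plus 3 SD, cut at about 17% in these data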;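 further: assay run at fixed EC70 calcium of 1.6 mM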
CRFBP-R2 block = blocks CRF-induced signaling of the CRF-BP/CRF-R2 complex | hit rate 0.59% among 350,000 | inhibition, % at 11.8 µM | HEK293 CRF-R2/CRF-BP, CRF-induced calcium fluorescence | AID 588475;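 active means inhibition of the ligand-induced calcium signal above about 50% at the single tested concentration, limit read from the data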
CRFR2-BP ag = agonists of human CRF-binding protein/CRF-R2 receptor complex; HEK293 CRF-R2/CRF-BP, calcium dye fluorescence (FLIPR); percent of saturating CRF peptide response; activation, % at 13.2 µM; AID 588473; hit rate 0.46% among 350,000;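 active means activation of at least 50%, plus an integration ratio under a set limit after plate pattern correction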
Of the large screens only hits and unclear results are named; the others gave an inactive call.

CN(C)c1ccc(/C=C/c2cc[n+](C)cc2)cc1	RTF Ca sens act 47
CCn1c(SCC(=O)N2CCCCC2)nc2c(c1=O)SCC2	CRFBP-R2 block 52
COc1cc(/C=N/NS(=O)(=O)c2ccc(C)c([N+](=O)[O-])c2)cc([N+](=O)[O-])c1O	none
CC(C)CC(=O)/C=C/n1c(=S)oc2ccccc21	none
O=C(COc1ccc2ccccc2c1)N1CCN(C(=O)c2ccc([N+](=O)[O-])cc2)CC1	CRFBP-R2 block 72
CCOC(=O)Cc1csc(N/N=C\c2ccccc2OC)n1	none
OCCCc1nc2n(n1)C(c1cccs1)C=C(c1ccccc1)N2 (stereo unspecified)	IDE cell inh 78.3 (no result: IDE cell activ, RTF Ca sens act, RTF Ca sens inh, CRFBP-R2 block, CRFR2-BP ag)
O=c1oc2c(O)cccc2cc1-c1nc2ccccc2[nH]1	IDE cell activ 61, RTF Ca sens act 153, CRFR2-BP ag 184 (no result: IDE cell inh)
COc1ccc(OCC(O)CN2CCc3ccccc3C2)cc1 (stereo unspecified)	CRFBP-R2 block 56
CCOC(=O)c1c(C(F)(F)C(F)(F)C(F)(F)C(F)(F)F)n[nH]c1C	CRFBP-R2 block 54
CN(Cc1c(C(=O)N/N=C/c2cccs2)nnn1-c1nonc1N)c1ccccc1	none
COC(=O)c1c(C)[nH]c(O)c1C=Nc1ccc(C(C)C)cc1	CRFR2-BP ag 126
CSc1ccccc1C(=O)N1CCN(S(=O)(=O)c2sc(C(=O)O)c(C)c2C(=O)O)CC1	CRFBP-R2 block 84.3
Cc1cc(C)cc(NC(=O)Cc2ccc(NC3=NC4CS(=O)(=O)CC4S3)cc2)c1 (stereo unspecified)	none
Cc1cccc(NC(=O)Cc2ccc(NC3=NC4CS(=O)(=O)CC4S3)cc2)c1 (stereo unspecified)	CRFBP-R2 block 60
Clc1ccc(-c2nnnn2-c2ccc(Cl)cc2)cc1	none (no result: IDE cell activ, RTF Ca sens act, RTF Ca sens inh)
O=C(NCc1ccccc1Br)c1cccc2c1C(=O)c1ccc(-c3ccc(OC(F)(F)F)cc3)cc1S2(=O)=O	none
O=C(NCC(O)c1ccccc1)c1ccc(Cl)c(S(=O)(=O)N2CCCCC2)c1 (stereo unspecified)	none
CN1CCN(C2CCCCC2NS(=O)(=O)c2ccc(Cl)cc2)CC1 (stereo unspecified)	none
Cc1cc(Br)c(Oc2cc(NN3CCCCC3)c([N+](=O)[O-])cc2[N+](=O)[O-])c(Br)c1	none (no result: IDE cell inh)
C#CC[N+](C)(C)CCCCCCCC	CRFR2-BP ag 275
COc1cc(OC)cc(C(=O)NCC(=O)Nc2ccc(-c3ccccc3)cc2)c1	none
Cc1ccc(S(=O)(=O)N(CC(=O)N2CCOCC2)c2ccccc2F)cc1	none
CCOc1ccc(NC(=S)N(Cc2ccc(N(C)C)cc2)Cc2ccco2)cc1	CRFBP-R2 block 76.6
Cc1ccc(S(=O)(=O)c2cc3c(=O)n4ccccc4nc3n(Cc3ccco3)c2=N)cc1C	CRFR2-BP ag 79 (no result: IDE cell activ, RTF Ca sens act, RTF Ca sens inh)
CCOc1ccccc1N(CC(=O)N1CCOCC1)S(=O)(=O)c1ccc(SC)cc1	CRFR2-BP ag 109.1 (no result: IDE cell inh)
O=C(NCCN1CCOCC1)c1cccc2c1C(=O)c1ccc(N3CCCC3)cc1S2(=O)=O	none
Cc1ccc(/C=C2\SC(=O)N(CCC(=O)N3CCN(C)CC3)C2=O)cc1	none
Cc1cc(NC(=O)C(C)C)ncc1NC(=O)c1ccco1	none (no result: CRFBP-R2 block, CRFR2-BP ag)
CCOc1ccc(-n2ccn(CC(=O)NCCc3ccccc3)c(=O)c2=O)cc1	none (no result: IDE cell inh)
CC1(C)OC(=O)C(=Cc2ccc(-c3ccc(S(N)(=O)=O)cc3)o2)C(=O)O1	CRFBP-R2 block 81
O=C(Nc1ccc(S(=O)(=O)NC2=NCCCCC2)cc1)c1ccc2ccccc2n1	none
O=C(O)c1ccccc1C(=O)Nc1ccc(Oc2cccc3ccccc23)cc1	CRFR2-BP ag 126 (no result: IDE cell inh)
O=C(Nc1cc(S(=O)(=O)N2CCCCC2)ccc1O)c1ccccc1NS(=O)(=O)c1ccc(F)cc1	CRFR2-BP ag 71.5
Cc1ccc2nc(SCC(=O)N3CCOCC3)[nH]c2c1	CRFBP-R2 block 78.1
CCc1ccc(/C=C2\SC(=S)N(CCCC(=O)Nc3ccccn3)C2=O)cc1	RTF Ca sens act 37
COc1cc(/C=C/c2sc3ccccc3[n+]2CCCS(=O)(=O)[O-])ccc1O	RTF Ca sens act 68
c1ccc2c(c1)OCCOCCOCCOCCOCCOc1ccccc1OCCOCCOCCO2	CRFBP-R2 block 99, CRFR2-BP ag 60
CCCN1CCN(C(=O)c2ccc(Sc3ccc(C)cc3)c(NC(C)=O)c2)CC1	none
O=C(CN(C(=O)c1csnn1)c1ccccc1Cl)NC1CCCC1	none
O=C(Nc1cccc(O)c1)c1ccc(NC(=O)c2cccs2)cc1	CRFBP-R2 block 68
O=C(COC(=O)c1ccccn1)NCc1cccs1	none
CCCCCCCCCOC(=O)C[n+]1csc(CCO)c1C	CRFBP-R2 block 111
FC(F)(F)c1ccccc1-c1nc(-c2ccncc2)no1	CRFBP-R2 block 57
O=C(O)c1ccccc1Nc1ccc([N+](=O)[O-])cc1	IDE cell activ 28.4
Cc1nn(-c2ccccc2)c(N2CCCC2)c1/C=N/Nc1ccc(S(=O)(=O)Nc2ccccc2)cc1[N+](=O)[O-]	none
CC(OC(=O)c1cc2ccccc2cc1O)C(=O)Nc1ccc(S(N)(=O)=O)cc1 (stereo unspecified)	none
CC(=O)NC1=NN(C(C)=O)C(C)(c2ccc(Br)cc2)S1 (stereo unspecified)	none
COc1ccc(N=Cc2cc3c(cc2O)OC(N)=C(C#N)C3c2ccccc2)cc1 (stereo unspecified)	RTF Ca sens act 71
COc1ccc(-c2cc(C(=O)NC3CCCC3)c3ccccc3n2)cc1OC	CRFBP-R2 block 96.8
CCOC(=O)c1cnc2c(cnn2C)c1NCCCn1ccnc1	none
CC(=O)c1cc(NC(=O)c2cccc(C(F)(F)F)c2)c(=O)oc1/C=C/N(C)C	CRFR2-BP ag 75.7
COc1ccc(-c2cccc(NS(=O)(=O)c3cccc([N+](=O)[O-])c3)c2)nn1	CRFBP-R2 block 58
O=C(NCc1ccc(OC(F)(F)F)cc1)c1cccc2c1C(=O)c1ccc(N3CCCC3)cc1S2(=O)=O	CRFR2-BP ag 102
O=C1CCSc2c1ccc1ccccc21	CRFBP-R2 block 61 (no result: IDE cell inh)
C[C@]12c3[nH]c4ccccc4c3CCN1C(=O)C(CC(=O)NCCCn1ccnc1)C[C@@H]2C(=O)N1CCCCC1 (stereo partly specified)	none
O=[N+]([O-])/C=C\c1ccc(N2CCCC2)c(F)c1	CRFR2-BP ag 106 (no result: IDE cell inh)
COc1ccccc1N1CCN(C2CCCCC2NS(=O)(=O)c2ccc(Cl)cc2)CC1 (stereo unspecified)	CRFR2-BP ag 212
CCOC(=O)N1CCN(C(=O)c2ccc3nc(SCc4ccc(F)cc4)n(C)c3c2)CC1	CRFBP-R2 block 51
O=C(c1ccccc1NS(=O)(=O)c1ccc(F)cc1)N1CCCCC1	none
